Source: PubChem BioAssay
In the library only some 7.3% were active in any assay of this set; here they are far more common.
HCMV antiviral – human cytomegalovirus inhibition; HFF cells, HCMV-luciferase reporter, 72 h; stronger effect = lower value; activity change, negative = inhibition, % at 57.5 µM; 410,000 tested, 4.5% active; in the data active = activity change below about -60%; inconclusive = no clear call, values can overlap the other calls; inactive = above about -39%
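Two compound doses tested in HFFs infected with HCMV-luciferase, MOI 1 PFU/cell, 72 h at 37C. Lysate luminescence read with OneGlo; data normalized against buffer-only and 10uM Salinomycin inhibitor controls.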
HCV inhibitor – blocks hepatitis C virus; Huh7.5.1 HCVcc-Cre infection, luciferase reporter, 44 h; AID 651820; Potency, µM (highest dose often 41.8 µM), hits mostly inhibitors; 340,000 tested, 3.4% active; active = well fitted inhibition curve with a large enough effect; inconclusive = small, poorly fitted or top-dose-only effect, or another doubt; inactive = no such curve, though single readings can be large or run the other way
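After 44 h co-culture of compound, cells and HCVcc-Cre (~0.5 moi), substrate is added for 15 min at room temperature and luciferase measured over 15 sec. Cells were seeded at 1,000/well and pre-cultured 4 h.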
Vaccinia mCherry – vaccinia inhibition (mCherry reporter); Vaccinia virus mCherry reporter infection, fluorescence; Potency, µM (top dose mostly 36.5 µM), usual class: inhibitors; 310,000 tested, 0.63% active; calls by dose curve; tested in A549 cells; also: nearly all actives have a fitted effect of over 35% in size
Vaccinia Venus – inhibitors of vaccinia virus (Venus reporter) | Vaccinia virus Venus reporter expression, fluorescence | Potency, µM (series often up to 36.5 µM), actives largely listed as inhibitors | 330,000 tested, 0.46% active | AID 720580; calls by dose curve; tested in A549 cells; also: nearly all actives have a fitted effect of over 30% in size
FMDV antiviral – antivirals against foot and mouth disease virus; FMDV antiviral cell-based qHTS; Potency, µM (series often up to 57.9 µM), hits mostly inhibitors; 410,000 tested, 1.2% active; AID 1159524; calls by dose curve; tested in HEK293T cells; also: read-out not given here; nearly all actives have a fitted effect of over 45% in size
Of the large screens only hits and unclear results are named; the others gave an inactive call; ! = not confirmed by another sample.

O=C1COc2ccc(C(=O)/C=C/c3ccccc3)cc2N1	HCMV antiviral -84
O=C(c1cnccn1)N(Cc1cccs1)C1(C(=O)NC2CCCCC2)CCCCC1	none
CCOC(=O)c1cc2c(=O)n3ccccc3nc2n(C(C)C)c1=NC(=O)c1cc2ccccc2o1	none (no result: HCV inhibitor)
CCCCCNC(=O)c1c[nH]c2ccc(S(=O)(=O)N3CCC(C)CC3)cc2c1=O	Vaccinia mCherry inconclusive (no result: HCV inhibitor)
Nc1nc(Nc2ccc(Cl)cc2)nc2ccccc12	Vaccinia mCherry inconclusive, Vaccinia Venus inconclusive
CCc1cc(C(=O)NCCN2Cc3ccccc3OC(c3ccsc3)C2)n(C)n1 (configuration not stated)	none (no result: HCMV antiviral, HCV inhibitor)
CCC(=O)N1CCN(c2ccc(NC(=O)c3ccc([N+](=O)[O-])o3)cc2Cl)CC1	HCMV antiviral -96, HCV inhibitor inconclusive, Vaccinia mCherry 13µM, Vaccinia Venus 11µM, FMDV antiviral inconclusive
Cc1ccccc1C(=O)Nc1ccc2oc(-c3ccc(Cl)c(Cl)c3)nc2c1	none (no result: HCV inhibitor)
COc1ccc(OCCCC(=O)Nc2cc(S(=O)(=O)N3CCCCC3)ccc2OC)cc1	HCV inhibitor inconclusive (no result: Vaccinia mCherry, Vaccinia Venus)
O=C1NC(Cc2ccc(O)cc2)c2nc3cc(Cl)ccc3c(=O)n2-c2cc(Cl)ccc21 (configuration not stated)	HCV inhibitor 25µM, Vaccinia mCherry inconclusive, Vaccinia Venus inconclusive, FMDV antiviral inconclusive
O=C(Nc1ccccc1C(F)(F)F)N1CCC2(CC1)Oc1ccccc1C(=O)N2Cc1ccccc1F	HCMV antiviral -74 (no result: HCV inhibitor)
CC(=O)N1CCCc2cc(S(=O)(=O)Nc3ccc(C)c(F)c3)ccc21	none (no result: HCV inhibitor)
COC(=O)c1cc(NC(=S)NCc2ccc(Cl)cc2)cc(C(=O)OC)c1	HCMV antiviral -76.1, HCV inhibitor inconclusive, FMDV antiviral inconclusive
CCCN1C(=O)c2ccccc2NC1c1ccc(OC)c(COc2ccc([N+](=O)[O-])c(C)c2)c1 (configuration not stated)	none (no result: HCMV antiviral, HCV inhibitor, FMDV antiviral)
CNc1ccc(/C=C2\C=Cc3ccccc32)cc1I	none (no result: HCMV antiviral, HCV inhibitor, FMDV antiviral)
CCNc1nc(NC(C)(C)C)nc(N2CCCCC2)n1	HCMV antiviral -72, HCV inhibitor inconclusive
Cc1ccccc1Cn1c2ccccc2c2cnn(CC(=O)NC(C)CCc3ccccc3)c(=O)c21 (configuration not stated)	HCMV antiviral -75.2 (no result: HCV inhibitor)
CCOC(=O)CNC(=O)Cn1cnc2c(nnn2-c2ccc(F)cc2)c1=O	none (no result: Vaccinia mCherry, Vaccinia Venus)
N=c1c2c(ncn1CCCO)Oc1c(ccc3ccccc13)C2c1ccccc1 (configuration not stated)	HCV inhibitor 11µM (no result: Vaccinia mCherry, Vaccinia Venus)
COc1ccc(-c2csc(NC(=O)c3ccccc3NS(=O)(=O)c3ccc(F)c(F)c3)n2)cc1	HCMV antiviral -100, HCV inhibitor 2.8µM, Vaccinia mCherry inconclusive, Vaccinia Venus inconclusive, FMDV antiviral inconclusive
CNC(=O)C1CCC(Cn2c(=O)[nH]c3ccsc3c2=O)CC1 (configuration not stated)	none (no result: HCV inhibitor)
CCN(CC(=O)Nc1cc(S(=O)(=O)N2CCOCC2)ccc1C)Cc1ccccc1	none
O=C(Nc1ccncc1)c1ccc2c(c1)C(=O)N(C1CCCCC1)C2=O	HCV inhibitor inconclusive, Vaccinia mCherry inconclusive, Vaccinia Venus inconclusive, FMDV antiviral 14µM
CNC(=S)N/N=C(\C)c1ccc2c(c1)OCO2	HCMV antiviral -104.1
COc1ccc(CNC(=O)CSc2nc(SC)ns2)cc1	none (no result: Vaccinia mCherry, Vaccinia Venus)
CCOc1ccc(S(=O)(=O)N2CCOCC2)cc1NC(=O)CSCC(=O)Nc1ccc(OC)cc1	none
CC(C)c1cc(C(=O)N2CCCC(CCC(=O)N3CCN(c4ccccn4)CC3)C2)no1 (configuration not stated)	HCMV antiviral -61.7, HCV inhibitor inconclusive, FMDV antiviral inconclusive
O=C(N/N=C\c1c(F)c(F)c(F)c(F)c1F)c1ccc(-c2ccccc2)cc1	HCMV antiviral -69
CCS(=O)(=O)N1CC(=O)N(c2cc(C)cc(C)c2)C(C)(C(=O)NC2CCCCC2)C1 (configuration not stated)	none (no result: HCV inhibitor)
COc1cc2ccccc2cc1C(=O)Nc1cc(C)ccn1	HCV inhibitor 13µM
O=C1c2ccccc2-c2n[nH]c(=O)c3ccc(N4CCCCC4)c1c23	HCMV antiviral -62, HCV inhibitor 11µM, Vaccinia mCherry inconclusive, Vaccinia Venus inconclusive, FMDV antiviral inconclusive
COC(=O)c1c(C)cc(O)c(C=O)c1O	none (no result: HCMV antiviral)
Cc1cccc(-c2noc(-c3ccc(N4CCOCC4)c([N+](=O)[O-])c3)n2)c1	none (no result: HCV inhibitor)
Cc1ccccc1OCCn1cc(C(=S)N2CCCC2)c2ccccc21	HCV inhibitor 11µM, Vaccinia mCherry inconclusive, Vaccinia Venus inconclusive
CC(=O)c1ccc(NC(=O)C2CCC(CNS(=O)(=O)c3cccs3)CC2)cc1 (configuration not stated)	none (no result: HCV inhibitor)
Cc1sc2ncnc(N3CCN(S(=O)(=O)c4ccccc4)CC3)c2c1C	HCV inhibitor 11.2µM, FMDV antiviral 20µM (no result: HCMV antiviral)
c1ccc(/N=C2\N=C(Nc3ccccn3)c3ccccc32)nc1	HCMV antiviral -99, HCV inhibitor inconclusive, Vaccinia mCherry inconclusive, Vaccinia Venus inconclusive
Cc1ccccc1Cn1c2ccccc2c2cnn(CC(=O)NCCCc3ccccc3)c(=O)c21	HCMV antiviral -81.0 (no result: HCV inhibitor)
O=C(c1cnc(N2CCN(c3ncccn3)CC2)c2ccccc12)N1CCN(c2ncccn2)CC1	HCMV antiviral inconclusive, HCV inhibitor 11µM
COCC(=O)Nc1cc(C(=O)N2CCc3c([nH]c4ccccc34)C2)cc2nc(-c3ccccc3)n(C)c12	none (no result: HCMV antiviral, HCV inhibitor)
Cc1cccc2sc(NC(=O)CN(C)S(=O)(=O)c3ccc(Br)s3)nc12	HCV inhibitor inconclusive, Vaccinia Venus inconclusive, FMDV antiviral inconclusive (no result: Vaccinia mCherry)
O=C1c2cccnc2-c2ncccc21	none
Cc1c(C#N)c(NC(=O)CCl)n(Cc2ccc(F)cc2)c1C	HCMV antiviral -67.7, HCV inhibitor inconclusive, FMDV antiviral 12.6µM (no result: Vaccinia mCherry, Vaccinia Venus)
Cc1nc2ccccn2c1C(=O)/C=C/c1cccc([N+](=O)[O-])c1	HCMV antiviral -101, FMDV antiviral 6.3µM (no result: Vaccinia mCherry, Vaccinia Venus)
COc1ccccc1Cn1c(CNS(=O)(=O)c2c(C)cc(C)cc2C)nc2cccnc21	HCMV antiviral inconclusive (no result: HCV inhibitor)
CC(=O)Nc1ccc(NC(=S)NC(=O)C2CC2)cc1	none
Cc1nn(-c2ccccc2)c(C)c1/C=N/NC(=O)c1cc(-c2ccccc2)n[nH]1	HCMV antiviral -95, HCV inhibitor inconclusive
COc1ccc(NC(=O)CC(C)n2ccnc2)cc1 (configuration not stated)	none
COc1ccccc1CN(C)C(=O)c1ccccc1SCC(=O)N1CCCC1	none (no result: Vaccinia mCherry, Vaccinia Venus)
